Screens deposited in PubChem BioAssay by National Center for Advancing Translational Sciences (NCATS).
MARV entry inh = qHTS for Inhibitors of binding or entry into cells for Marburg Virus; Marburg virus pseudotype entry/binding inhibition, cell-based; Potency, µM (series often up to 49.2 µM), for inactives: top-dose activity change, negative = inhibition, usual class: inhibitors; 6.5% of 18,000 active; AID 720532, 2013
Lassa entry = qHTS for Inhibitors of binding or entry into cells for Lassa Virus; Lassa virus pseudotyped entry inhibition, cell-based qHTS; Potency, µM (titrated, usually from 49.2 µM), without a hit: top-dose activity change, negative = inhibition, hits mostly inhibitors; 4.1% of 18,000 active; AID 720533, 2013
An asterisk follows results filed as active; ? = inconclusive; . = no result given; ! = not confirmed by another sample; [ ] = another dose, or the depositor's remark. Sampled rows, rich in hits. Any-hit rate of the full collection: about 8%. Calls follow the shape of the full dose curve; tested in HEK293 cells. % is scaled to controls: 0 for no effect and ±100 for the full control effect; potency is read from the fitted curve at half-maximal effect.

SMILES | MARV entry inh | Lassa entry
COP(=O)(OC)[C@@H](O)C(Cl)(Cl)Cl | 10%[17.8 µM] | 4µM*
CCOc1ccc(C(=O)c2ccc(O)c(O)c2O)cc1 | 41% | -1%
COC(=O)C(Cc1cc(Br)c(OC)c(Br)c1O)=NO | -16%[8.59 µM] | 11%[8.59 µM]
CN(Cc1cnc2nc(N)nc(N)c2n1)c1ccc(C(=O)NC(CCC(=O)O)C(=O)O)cc1 (configuration not stated) | 0.28µM* | ?
CCCN(C/C=C/I)C1CCc2cccc(O)c2C1 (configuration not stated) | ? | 8%
N=c1ccn2c(n1)OCC1C2O[C@@H](O)[C@H]1O (some centres not stated) | 14µM* | ?
COc1cc(NS(C)(=O)=O)ccc1Cc1c2ccccc2nc2ccccc12 | 2µM* | ?
CN(Cc1ccccc1)Cc1ccccc1 | 2% | -4%
O=c1[nH]c(=O)n([C@H]2C[C@H](O)[C@@H](CO)O2)cc1Br | -4% | -4%
Cc1nonc1CN(C)C(=O)C1CC12CCN(C(=O)/C=C/c1cccc(Cl)c1)CC2 (configuration not stated) | -27% | -11%
Cc1occc1C(=O)Nc1cccc(-c2nc(CNC(=O)c3cc(-c4ccccc4)n[nH]3)c(C)o2)c1 | -24% | -8%
CC1=C(C/C=C(\C)CCC[C@H](C)CCC[C@H](C)CCCC(C)C)C(=O)c2ccccc2C1=O | -2% | -16%
COc1cccc(CNC(=O)c2c(OC)cc(=O)n3c2CCN(C(=O)c2ccc(C)cc2C)CC3)c1 | 9% | 9%
C=C1CC[C@H](O)C/C1=C/C=C1\CCC[C@]2(C)[C@@H]([C@H](C)CCCC(C)C)CC[C@@H]12 | -13% | ?
COc1ccc(C2/C=C\CC(OCc3ccccc3)CC(=O)N2Cc2cccc(F)c2)cc1 (configuration not stated) | -20% | ?
COc1cc2oc(=O)cc(-c3ccc(-c4ccc(C)cc4)cc3)c2c(OC)c1OC | 1% | 7%
O=C(O)COCCN1CCN(C(c2ccccc2)c2ccc(Cl)cc2)CC1 (configuration not stated) | 7% | 2%
N#Cc1cccc(-c2nc(N3CCNCC3)c3ccccc3n2)c1 | 16µM* | -1%
COC(=O)C1=C[C@H]([C@@H](C)[C@H](OC)c2ccccc2Br)[C@H]2[C@H]1c1ccccc1N2C | -16%[8.59 µM] | .
CNCCC=C1c2ccccc2CCc2ccccc21 | 10µM* | 32µM*
O=C1c2cc(Br)ccc2O[C@@H](c2ccc3c(c2)OCO3)[C@@H]1O | 39% | 37%
NC[C@@H](O)c1ccc(O)c(O)c1 | ? | 8%
CCOC(=O)c1ncn2c1CN(C)C(=O)c1cc(F)ccc1-2 | 3% | 2%
CC(C)C[C@@H](CC(=O)N[C@@H](CCCN)CC(=O)N[C@@H]1CCCC[C@H]1C(=O)N[C@H](CC(=O)N[C@@H](CCC(=O)O)CC(=O)O)Cc1c[nH]c2ccccc12)NC(=O)[C@@H]1CNCC[C@H]1N | 0% | -1%
C#C[C@]1(OC(C)=O)CC[C@H]2[C@@H]3CCC4=C/C(=N/O)CC[C@@H]4[C@H]3CC[C@@]21CC | -15% | 28µM*
O[C@H]1[C@H]2c3cc4c(cc3CN3CCC(=C[C@@H]1O)[C@H]23)OCO4 | 1% | 18%
CCn1c(-c2nonc2N)nc2c(C#CC(C)(C)O)nc(OCCNC)cc21 | 13µM* | .
CCC(OC(C)=O)C(CC(C)NC)(c1ccccc1)c1ccccc1 (configuration not stated) | 7.9µM* | 40µM*
Cc1ccccc1-c1nc(NC2CCNCC2)c2ccccc2n1 | 8.9µM* | 9%
